Assays:
Assay in all cases: log2 ratio of Biotin-Ahx-Ub-VS probe labelling (fragment/DMSO); higher = less target engagement (more negative = stronger competition), active = hit call of the paper (q ≤ 0.05, log2 ratio ≤ -1)
Details in all cases: compound concentration: 200 uM; treatment time: 3 h
USP9X = USP9X (UniProt Q93008)
Procedure, shortened: (§1)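 Fragment (200 µM) or vehicle was incubated for 3 h with triplicate HEK293T lysate samples of 495 µg, which were then treated with Biotin-Ahx-Ub-VS at 0.5 µM final for 1 h. Labelled DUBs were enriched on NeutrAvidin, digested with LysC and trypsin, and analysed by diaPASEF LC-MS/MS. Values are average log2 fragment/vehicle ratios from an unpaired t-test on global-median-normalised Spectronaut label-free quantities, using proteins with ≥2 unique peptides.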

UniProt O00487 = target: UniProt O00487
Procedure, shortened: as §1

UniProt O00507 = target: UniProt O00507
Procedure, shortened: as §1

UniProt P51784 = target: UniProt P51784
Procedure, shortened: as §1

UniProt Q5T2D3 = target: T1, UniProt Q5T2D3
T1 sequence (whole entry): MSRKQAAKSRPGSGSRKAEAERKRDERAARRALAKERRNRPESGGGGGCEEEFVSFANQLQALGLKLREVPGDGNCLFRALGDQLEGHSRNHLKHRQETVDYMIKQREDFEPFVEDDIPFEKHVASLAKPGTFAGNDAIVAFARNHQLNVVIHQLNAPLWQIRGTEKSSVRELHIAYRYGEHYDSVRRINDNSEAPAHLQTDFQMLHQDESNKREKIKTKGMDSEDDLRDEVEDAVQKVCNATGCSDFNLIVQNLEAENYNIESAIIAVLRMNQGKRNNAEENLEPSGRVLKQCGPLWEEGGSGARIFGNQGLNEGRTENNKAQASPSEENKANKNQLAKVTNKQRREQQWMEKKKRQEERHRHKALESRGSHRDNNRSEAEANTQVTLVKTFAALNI
Procedure, shortened: as §1

UniProt Q8TE49 = target: T2, UniProt Q8TE49
T2 sequence (whole entry): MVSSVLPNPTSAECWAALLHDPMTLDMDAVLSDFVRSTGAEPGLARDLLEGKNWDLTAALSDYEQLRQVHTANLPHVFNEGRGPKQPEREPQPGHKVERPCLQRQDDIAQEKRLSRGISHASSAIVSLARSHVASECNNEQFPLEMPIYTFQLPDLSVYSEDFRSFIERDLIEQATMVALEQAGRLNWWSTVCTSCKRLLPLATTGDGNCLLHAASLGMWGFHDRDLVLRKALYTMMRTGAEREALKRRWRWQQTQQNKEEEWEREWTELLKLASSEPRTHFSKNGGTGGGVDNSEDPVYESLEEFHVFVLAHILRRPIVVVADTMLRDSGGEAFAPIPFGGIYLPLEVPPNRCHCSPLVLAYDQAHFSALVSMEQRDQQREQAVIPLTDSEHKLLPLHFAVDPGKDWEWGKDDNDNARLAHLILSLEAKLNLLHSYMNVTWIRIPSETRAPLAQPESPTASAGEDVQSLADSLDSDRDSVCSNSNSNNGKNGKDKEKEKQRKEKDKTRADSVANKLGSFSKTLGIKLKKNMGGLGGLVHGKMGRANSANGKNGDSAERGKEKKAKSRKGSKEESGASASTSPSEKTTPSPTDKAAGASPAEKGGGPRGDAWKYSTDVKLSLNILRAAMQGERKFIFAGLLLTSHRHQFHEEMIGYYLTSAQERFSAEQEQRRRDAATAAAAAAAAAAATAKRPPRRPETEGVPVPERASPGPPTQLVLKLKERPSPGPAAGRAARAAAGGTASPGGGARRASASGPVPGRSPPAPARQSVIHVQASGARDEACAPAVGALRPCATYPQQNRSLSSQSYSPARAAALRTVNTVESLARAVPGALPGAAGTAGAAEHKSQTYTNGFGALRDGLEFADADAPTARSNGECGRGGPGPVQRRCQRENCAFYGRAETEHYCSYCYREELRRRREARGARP
Procedure, shortened: as §1

UniProt Q9P2H5 = target: T3, UniProt Q9P2H5
T3 sequence (whole entry): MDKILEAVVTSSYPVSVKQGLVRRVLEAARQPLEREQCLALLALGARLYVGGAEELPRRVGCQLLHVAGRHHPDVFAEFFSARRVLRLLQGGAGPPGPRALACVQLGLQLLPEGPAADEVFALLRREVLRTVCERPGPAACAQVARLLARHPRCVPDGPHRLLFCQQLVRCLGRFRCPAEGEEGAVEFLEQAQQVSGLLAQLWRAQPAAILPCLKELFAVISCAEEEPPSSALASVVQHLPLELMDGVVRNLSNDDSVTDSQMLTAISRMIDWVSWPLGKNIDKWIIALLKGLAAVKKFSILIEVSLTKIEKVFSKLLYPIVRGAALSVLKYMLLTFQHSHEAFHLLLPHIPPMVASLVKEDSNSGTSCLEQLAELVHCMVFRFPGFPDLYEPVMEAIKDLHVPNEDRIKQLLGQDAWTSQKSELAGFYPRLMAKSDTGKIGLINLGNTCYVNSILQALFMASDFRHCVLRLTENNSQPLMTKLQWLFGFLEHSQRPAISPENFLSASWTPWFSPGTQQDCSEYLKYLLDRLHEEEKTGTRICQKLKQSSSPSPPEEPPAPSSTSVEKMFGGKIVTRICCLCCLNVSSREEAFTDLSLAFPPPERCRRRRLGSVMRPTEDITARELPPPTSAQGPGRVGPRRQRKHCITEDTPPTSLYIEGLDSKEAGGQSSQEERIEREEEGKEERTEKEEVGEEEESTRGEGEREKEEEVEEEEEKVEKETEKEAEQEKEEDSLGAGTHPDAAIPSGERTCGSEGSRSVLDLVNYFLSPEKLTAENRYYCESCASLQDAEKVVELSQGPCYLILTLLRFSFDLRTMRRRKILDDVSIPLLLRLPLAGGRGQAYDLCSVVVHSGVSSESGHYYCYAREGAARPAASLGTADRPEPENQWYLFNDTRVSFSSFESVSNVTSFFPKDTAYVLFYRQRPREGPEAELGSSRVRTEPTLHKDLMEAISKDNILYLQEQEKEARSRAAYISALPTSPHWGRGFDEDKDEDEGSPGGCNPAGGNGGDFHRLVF
Procedure, shortened: as §1

UniProt Q9UGI0 = target: T4, UniProt Q9UGI0
T4 sequence (whole entry): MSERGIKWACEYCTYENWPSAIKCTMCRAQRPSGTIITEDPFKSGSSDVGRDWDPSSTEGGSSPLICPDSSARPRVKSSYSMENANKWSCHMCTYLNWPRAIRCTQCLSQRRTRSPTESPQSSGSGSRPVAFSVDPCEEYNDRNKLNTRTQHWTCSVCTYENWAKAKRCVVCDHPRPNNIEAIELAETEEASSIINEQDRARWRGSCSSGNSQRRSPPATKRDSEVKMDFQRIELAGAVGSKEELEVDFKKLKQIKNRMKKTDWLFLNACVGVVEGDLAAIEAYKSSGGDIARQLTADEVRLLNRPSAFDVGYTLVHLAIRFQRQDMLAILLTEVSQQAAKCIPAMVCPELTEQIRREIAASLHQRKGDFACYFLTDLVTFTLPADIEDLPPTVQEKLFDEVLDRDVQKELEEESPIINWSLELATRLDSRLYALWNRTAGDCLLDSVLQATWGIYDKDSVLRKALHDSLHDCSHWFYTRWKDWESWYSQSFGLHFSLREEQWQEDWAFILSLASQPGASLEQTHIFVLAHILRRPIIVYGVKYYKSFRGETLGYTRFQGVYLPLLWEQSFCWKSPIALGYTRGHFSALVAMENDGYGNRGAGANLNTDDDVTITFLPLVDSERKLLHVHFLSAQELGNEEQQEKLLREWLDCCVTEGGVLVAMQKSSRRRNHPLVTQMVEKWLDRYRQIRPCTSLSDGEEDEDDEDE
Procedure, shortened: as §1

YOD1 = target: T5, YOD1 (UniProt Q5VVQ6)
T5 sequence (whole entry): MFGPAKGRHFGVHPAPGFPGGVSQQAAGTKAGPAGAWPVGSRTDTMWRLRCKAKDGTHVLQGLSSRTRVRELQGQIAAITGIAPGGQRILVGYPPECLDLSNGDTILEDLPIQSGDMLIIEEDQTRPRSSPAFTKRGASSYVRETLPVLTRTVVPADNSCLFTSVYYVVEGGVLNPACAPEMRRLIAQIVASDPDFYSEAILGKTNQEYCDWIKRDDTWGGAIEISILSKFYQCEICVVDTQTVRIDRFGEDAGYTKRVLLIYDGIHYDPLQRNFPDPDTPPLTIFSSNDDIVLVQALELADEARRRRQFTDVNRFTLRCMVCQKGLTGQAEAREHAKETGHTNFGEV
Procedure, shortened: as §1

Measured: log2 ratio of Biotin-Ahx-Ub-VS probe labelling

Chain of UniProt O00507 (O00507 whole entry): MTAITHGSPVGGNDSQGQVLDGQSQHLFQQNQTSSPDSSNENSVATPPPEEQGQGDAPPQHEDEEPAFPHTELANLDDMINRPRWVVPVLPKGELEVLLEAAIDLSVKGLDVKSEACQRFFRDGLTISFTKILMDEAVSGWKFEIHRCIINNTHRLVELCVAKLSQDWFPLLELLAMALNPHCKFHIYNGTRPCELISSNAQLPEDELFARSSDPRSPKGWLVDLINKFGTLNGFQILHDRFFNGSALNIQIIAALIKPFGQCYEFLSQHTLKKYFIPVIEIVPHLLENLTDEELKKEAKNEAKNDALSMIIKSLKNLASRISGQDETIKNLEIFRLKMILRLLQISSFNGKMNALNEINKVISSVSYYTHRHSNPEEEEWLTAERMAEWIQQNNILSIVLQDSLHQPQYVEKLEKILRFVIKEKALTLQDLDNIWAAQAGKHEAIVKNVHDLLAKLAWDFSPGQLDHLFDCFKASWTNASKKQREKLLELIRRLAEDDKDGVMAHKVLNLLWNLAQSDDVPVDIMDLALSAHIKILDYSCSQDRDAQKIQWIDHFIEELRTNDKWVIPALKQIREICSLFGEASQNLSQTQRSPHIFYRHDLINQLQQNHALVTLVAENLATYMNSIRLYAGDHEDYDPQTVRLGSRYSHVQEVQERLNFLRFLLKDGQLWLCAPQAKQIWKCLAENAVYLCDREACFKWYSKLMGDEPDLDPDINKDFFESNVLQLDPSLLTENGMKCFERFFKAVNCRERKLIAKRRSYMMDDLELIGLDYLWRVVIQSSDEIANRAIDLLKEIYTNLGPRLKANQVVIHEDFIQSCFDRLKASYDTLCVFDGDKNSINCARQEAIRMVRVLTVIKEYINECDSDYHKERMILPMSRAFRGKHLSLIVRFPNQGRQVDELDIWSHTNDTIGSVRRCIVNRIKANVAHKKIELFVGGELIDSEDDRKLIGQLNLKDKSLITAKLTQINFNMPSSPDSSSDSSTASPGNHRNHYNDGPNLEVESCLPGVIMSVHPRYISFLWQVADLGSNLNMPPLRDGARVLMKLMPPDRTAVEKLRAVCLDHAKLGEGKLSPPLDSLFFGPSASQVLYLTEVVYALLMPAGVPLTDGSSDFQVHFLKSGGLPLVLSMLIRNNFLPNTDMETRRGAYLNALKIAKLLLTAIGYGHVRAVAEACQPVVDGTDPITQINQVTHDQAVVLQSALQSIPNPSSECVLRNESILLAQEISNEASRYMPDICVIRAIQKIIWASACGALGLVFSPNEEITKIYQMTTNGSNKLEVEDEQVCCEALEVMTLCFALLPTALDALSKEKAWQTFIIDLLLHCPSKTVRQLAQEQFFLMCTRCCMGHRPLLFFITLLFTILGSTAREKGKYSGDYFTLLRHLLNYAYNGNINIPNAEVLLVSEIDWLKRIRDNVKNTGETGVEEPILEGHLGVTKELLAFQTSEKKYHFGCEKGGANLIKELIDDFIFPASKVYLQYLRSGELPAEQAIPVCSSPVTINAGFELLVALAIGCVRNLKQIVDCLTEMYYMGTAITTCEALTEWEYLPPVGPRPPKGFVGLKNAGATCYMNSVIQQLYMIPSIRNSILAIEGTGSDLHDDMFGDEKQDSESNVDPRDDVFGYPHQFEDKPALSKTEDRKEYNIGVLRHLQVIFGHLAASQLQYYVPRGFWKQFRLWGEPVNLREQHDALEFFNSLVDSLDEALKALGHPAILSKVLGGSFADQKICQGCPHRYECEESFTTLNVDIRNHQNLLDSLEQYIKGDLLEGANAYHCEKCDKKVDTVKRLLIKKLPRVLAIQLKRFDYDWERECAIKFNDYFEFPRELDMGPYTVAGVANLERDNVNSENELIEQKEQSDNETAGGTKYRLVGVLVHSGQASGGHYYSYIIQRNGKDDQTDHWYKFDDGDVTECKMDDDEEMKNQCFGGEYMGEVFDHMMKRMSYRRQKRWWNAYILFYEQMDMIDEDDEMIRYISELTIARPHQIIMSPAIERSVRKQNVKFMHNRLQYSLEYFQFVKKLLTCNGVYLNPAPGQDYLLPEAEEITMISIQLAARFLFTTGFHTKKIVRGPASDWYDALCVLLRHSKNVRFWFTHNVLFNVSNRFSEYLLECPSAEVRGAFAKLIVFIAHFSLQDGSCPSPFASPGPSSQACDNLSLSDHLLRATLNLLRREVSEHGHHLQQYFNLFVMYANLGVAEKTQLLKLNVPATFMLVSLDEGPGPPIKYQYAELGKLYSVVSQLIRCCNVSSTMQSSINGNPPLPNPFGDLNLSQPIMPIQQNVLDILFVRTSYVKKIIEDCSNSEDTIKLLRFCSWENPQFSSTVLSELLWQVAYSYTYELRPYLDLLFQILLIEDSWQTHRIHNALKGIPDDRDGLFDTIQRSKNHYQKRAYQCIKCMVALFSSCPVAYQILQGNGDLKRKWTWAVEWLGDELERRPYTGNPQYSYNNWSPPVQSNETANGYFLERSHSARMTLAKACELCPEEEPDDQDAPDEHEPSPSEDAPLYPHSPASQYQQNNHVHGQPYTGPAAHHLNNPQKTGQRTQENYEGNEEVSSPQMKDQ
Chain of UniProt O00487 (O00487 whole entry): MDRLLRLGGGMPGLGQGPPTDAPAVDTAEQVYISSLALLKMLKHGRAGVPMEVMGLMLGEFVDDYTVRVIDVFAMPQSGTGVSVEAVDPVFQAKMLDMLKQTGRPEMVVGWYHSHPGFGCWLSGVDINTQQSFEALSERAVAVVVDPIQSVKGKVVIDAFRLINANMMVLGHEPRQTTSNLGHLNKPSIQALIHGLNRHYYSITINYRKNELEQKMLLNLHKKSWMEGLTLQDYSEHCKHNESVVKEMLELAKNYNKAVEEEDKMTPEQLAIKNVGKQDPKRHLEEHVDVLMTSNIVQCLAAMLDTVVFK
Chain of UniProt P51784 (P51784 whole entry): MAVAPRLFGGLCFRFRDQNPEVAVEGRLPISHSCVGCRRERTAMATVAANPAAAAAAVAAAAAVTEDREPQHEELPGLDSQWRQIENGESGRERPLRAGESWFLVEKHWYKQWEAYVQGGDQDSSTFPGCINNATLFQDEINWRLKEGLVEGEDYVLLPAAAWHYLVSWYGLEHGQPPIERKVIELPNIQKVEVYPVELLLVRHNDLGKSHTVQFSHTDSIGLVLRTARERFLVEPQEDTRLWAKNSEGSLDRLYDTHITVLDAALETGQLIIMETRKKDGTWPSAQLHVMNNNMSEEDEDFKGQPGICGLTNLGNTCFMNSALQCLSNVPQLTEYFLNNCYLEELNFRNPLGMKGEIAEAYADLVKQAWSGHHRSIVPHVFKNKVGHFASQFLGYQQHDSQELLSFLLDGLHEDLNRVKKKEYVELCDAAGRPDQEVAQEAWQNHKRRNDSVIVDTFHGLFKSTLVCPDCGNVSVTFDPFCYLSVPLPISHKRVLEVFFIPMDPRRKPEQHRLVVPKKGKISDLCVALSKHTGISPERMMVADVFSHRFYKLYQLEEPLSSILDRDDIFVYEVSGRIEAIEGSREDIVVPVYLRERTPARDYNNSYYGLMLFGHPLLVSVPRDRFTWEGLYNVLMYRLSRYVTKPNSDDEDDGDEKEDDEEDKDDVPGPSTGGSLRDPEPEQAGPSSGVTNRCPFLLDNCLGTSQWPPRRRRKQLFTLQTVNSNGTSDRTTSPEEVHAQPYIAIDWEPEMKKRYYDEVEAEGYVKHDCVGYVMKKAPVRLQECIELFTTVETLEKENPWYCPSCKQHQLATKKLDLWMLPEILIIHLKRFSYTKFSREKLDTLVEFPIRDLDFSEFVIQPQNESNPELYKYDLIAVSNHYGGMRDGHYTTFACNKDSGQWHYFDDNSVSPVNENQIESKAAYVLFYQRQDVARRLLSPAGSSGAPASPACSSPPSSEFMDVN

NC(=O)C1CCCN(C(=O)CCl)C1 (centres undefined)
inactive: USP9X -0.029 | UniProt O00487 -0.0923 | UniProt O00507 -0.185 | UniProt P51784 -0.0378 | UniProt Q5T2D3 0.103 | UniProt Q8TE49 0.0487 | UniProt Q9P2H5 -0.0803 | UniProt Q9UGI0 -0.698 | YOD1 0.00724

Reference: the supplement of paper PMC11732987, “Enantioselective OTUD7B fragment discovery through chemoproteomics screening and high-throughput optimisation” (Communications Chemistry, 2025)
